From PubChem BioAssay AID743395 (Broad Institute, 2014)
The whole screen tested about 1,200 compounds, of which about 480 (40%) were called active. The set was probably picked from earlier hits. These entries were drawn from the full list. Results with a measured potency or affinity are listed apart. Values without a mark were called inactive. No rule for the calls is given here.

Assay: HepG2 cell cytotoxicity, dose response, cytotoxicity control, CellTiter-Glo luminescence, cherry-pick, set 2 (AID 743395);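 also: 0% = neutral control wells and -100% = positive control wells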
Conditions: HepG2 viability, CellTiter-Glo ATP luminescence, 72 h; series mostly up to 26 µM; activity change, negative = cytotoxicity: at the top concentration

| Structure (SMILES) | activity change, negative = cytotoxicity [%] |
| --- | --- |
| Cc1cc(C(=O)CN2C(=O)C(=O)N(Cc3ccccc3)C2=O)c(C)n1Cc1ccccc1 | -8.93 |
| CC(C)[N+]1(C)[C@@H]2CC[C@@H]1CC(OC(=O)C(CO)c1ccccc1)C2 (some centres undefined) | -13.9 |
| Cc1noc(C)c1NC(=O)N(C)C[C@H]1Oc2cc(C#CCC3CCCC3)ccc2S(=O)(=O)N([C@@H](C)CO)C[C@@H]1C | -21.9 |
| CCC1(C)Cc2ccccc2-c2nc[nH]c(=O)c21 (centres undefined) | -19.7 |
| O=S(=O)(c1ccc(OCc2ccc(Br)cc2)cc1)N1CCOCC1 | 2.21 |
| COc1cc(C(c2sc3nc(C)nn3c2O)N2CCN(c3ccccc3)CC2)cc(OC)c1OC (centres undefined) | 20.9 |
| Cn1nnnc1N=N/C(=N/Nc1ccccc1)c1ccccc1 | -12.8 |
| Cc1cccc(C(=O)NCC(=O)OCC(=O)N(C)CC(=O)Nc2ccccc2Cl)c1 | -8.28 |
| C[C@H]1CN([C@@H](C)CO)S(=O)(=O)c2ccc(/C=C/c3ccccc3)cc2O[C@H]1CN(C)Cc1ccccc1 | -32.4 |
| C[C@@H]1CN([C@H](C)CO)S(=O)(=O)c2ccc(C#Cc3ccccc3F)cc2O[C@H]1CN(C)C(=O)Cc1cccnc1 | 21.9 |
| COc1ccccc1C#Cc1ccc2c(c1)O[C@@H](CN(C)Cc1cccnc1)[C@H](C)CN([C@@H](C)CO)S2(=O)=O | 5.01 |
| COc1ccccc1C#Cc1ccc2c(c1)O[C@H](CN(C)Cc1cccnc1)[C@H](C)CN([C@@H](C)CO)S2(=O)=O | -5.36 |
| O=C(NC1CCCCC1)c1cc(C2CC2)nn1-c1ccccc1 | 2.5 |
| O=C(CNC1CCCCC1)NN=C(c1ccccc1)c1ccccc1 | -17.1 |
| CC(=O)Nc1ccc(S(=O)(=O)Nc2cccc(-c3nc4cc(C)ccc4o3)c2)cc1 | -22.7 |
| Cc1cc(Nc2ccc(Br)cc2)nc2ccccc12 | -20.8 |
| CC(=O)Nc1cccc(NC(=O)CN2c3cccc4cccc(c34)S2(=O)=O)c1 | -14 |
| Clc1ccc(Nc2ccc3ccccc3n2)cc1 | -12.5 |
| CC(=O)Nc1ccc(S(=O)(=O)N2c3ccccc3C(C)=CC2(C)C)cc1 | -29.7 |
| CCC1(C2=CCCCC2)C(=O)NC(=S)N=C1N (centres undefined) | -1.67 |
| COc1cccc(-c2ccc([C@H]3[C@@H](CO)N(C(=O)c4ccccn4)[C@H]3C#N)cc2)c1 | -1.97 |
| Cc1cccc(S(=O)(=O)N2C[C@H]3[C@@H](c4ccccc42)[C@H](CO)N3CC2CCCC2)c1 | -7.41 |
| CCCNC(=O)N1CC2(CN(S(=O)(=O)c3cccc(OC)c3)C2)c2c(n(C)c3cc(OC)ccc23)[C@H]1CO | -5.83 |
| N#Cc1ccc(-c2ccc3c(c2)[C@H]2[C@H](CCN2S(=O)(=O)c2ccccc2F)[C@@H](CO)N3)cc1 | -15.8 |
| N#Cc1ccc(-c2ccc(C3[C@@H]4CN(C(=O)C5CCC5)C[C@H]3N4)cc2)cc1 (some centres undefined) | -25.8 |

| Structure (SMILES) | activity change, negative = cytotoxicity [%] |
| --- | --- |
| CCOC(=O)/C(=C/C=C1\Sc2cc(C)c(C)cc2N1CC)C(C)=O | -4.04 |
| COCC(C)n1c(SCC(=O)N2CC(=O)Nc3ccccc32)nc2ccccc2c1=O (centres undefined) | -14.5 |
| CCN(CC(=O)Nc1c(F)cccc1F)C(=O)C1CC1 | -0.756 |
| CN(c1ccc(OCCOc2ccccc2Cl)cc1)S(=O)(=O)c1ccccc1 | -26.7 |
| O=C1c2cccc3c(N4CCCCC4)ccc(c23)C(=O)N1c1cccc(O)c1 | -8.5 |
| Cn1c(=O)c(NC2CCCCC2)c2c3c(cccc31)C(=O)c1ccccc1-2 | 5.22 |
| Cc1cccc(C(=O)N(Cc2ccco2)c2c(N)n(Cc3ccccc3)c(=O)[nH]c2=O)c1 | -0.07 |
| O=C(COC(=O)/C=C/c1ccccc1Cl)NC(=O)NCc1ccccc1 | -17.1 |
| CC1CN(S(=O)(=O)c2ccc(C(=O)Nc3ccccc3F)cc2)CC(C)O1 (centres undefined) | -17.4 |
| COc1ccccc1N(C)S(=O)(=O)c1ccc(C(=O)Nc2nccs2)cc1 | -9.42 |
| c1ccc(-c2csc(NC3=NCCCCC3)n2)cc1 | -1.28 |
| CCn1c(SCC(=O)N/N=C/c2ccc(O)c(OC)c2)nc2ccccc21 | 0.421 |
| CCOc1cc(OCC)c(C(C)=O)cc1OCC | 4.37 |
| COc1cccc2c1C(=O)C=C(C)C2=O | -10.7 |
| Cc1ccc(NC(=O)c2ccc(Cl)c(S(=O)(=O)Nc3c(C)n(C)n(-c4ccccc4)c3=O)c2)cc1Cl | 0.196 |
| O=c1[nH]c(CN2CCN(c3ccc(O)cc3)CC2)nc2scc(-c3ccc(Cl)cc3)c12 | -28.1 |
| CCOC(=O)N1CCN(C(=O)C2CCC(=O)N(CCCN3CCCC3=O)C2)CC1 (centres undefined) | 4.66 |
| COc1ccccc1NS(=O)(=O)c1ccc(C)c(C(=O)Nc2cc(C)on2)c1 | -9.34 |
| COc1ccc(Cl)cc1C(=O)NNC(=O)CCNS(=O)(=O)c1ccccc1 | -24.7 |
| COC(=O)c1ccc(CS(=O)(=O)c2ccc(F)cc2)o1 | 14.9 |
| Nc1[nH]nc2ncc3cc4ccccc4nc3c12 | -30.7 |
| Clc1cccc(-c2ccc(C=Nc3ccc(N4CCOCC4)cc3)o2)c1Cl | -1.34 |
| O=C(CN1CCOc2ccccc21)NCc1ccc(Cl)cc1 | -14.9 |
| COC(=O)COc1cccc2c(=O)n(CC(=O)NCc3ccccc3)ccc12 | 1.47 |
